GALK inhibitor: galactokinase (human) inhibition | P51570 | Purified GALK, Kinase-Glo residual ATP luminescence | Potency, µM (titrated, usually from 57.5 µM), usual class: inhibitors | hit rate 0.007% among 270,000 | AID 1868
Target sequence (P51570 whole entry, looked up): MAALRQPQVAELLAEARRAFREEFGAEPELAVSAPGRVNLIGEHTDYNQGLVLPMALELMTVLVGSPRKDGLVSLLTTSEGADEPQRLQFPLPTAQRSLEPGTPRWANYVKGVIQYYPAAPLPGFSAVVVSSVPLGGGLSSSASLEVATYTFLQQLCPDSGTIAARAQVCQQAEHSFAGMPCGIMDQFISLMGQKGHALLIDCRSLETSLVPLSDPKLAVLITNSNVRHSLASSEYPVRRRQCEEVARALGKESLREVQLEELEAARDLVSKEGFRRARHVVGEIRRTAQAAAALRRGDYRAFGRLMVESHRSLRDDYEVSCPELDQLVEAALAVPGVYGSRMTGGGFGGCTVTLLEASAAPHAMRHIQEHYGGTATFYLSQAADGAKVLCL
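Kinase-Glo Plus luminescence measured ATP left after a 1 h room-temperature reaction. The reaction used 5 nM GALK, 100 uM galactose and 35 uM ATP at pH 8.0 (20 mM HEPES, 5 mM MgCl2, 60 mM NaCl, 1 mM DTT, 0.01% BSA).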
TrxR1 substrate: is turned over as a substrate by rat TrxR1; purified TrxR1 substrate turnover, NADPH consumption readout; Potency, µM (titrated, usually from 114 µM); hit rate 0.01% among 390,000; AID 588456; also: nearly all actives have a fitted effect of over 50% in size
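Rat TrxR1, dispensed at 90 nM, was prereduced with 400 uM NADPH (final) for 5 min at ~22 deg C, then incubated with compound 15 min before 400 uM selenite. A first-read NADPH fluorescence drop versus no-compound background flagged substrates.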
TrxR1 inh: rat TrxR1 inhibition | recombinant rTrxR1, NADPH fluorescence consumption, selenite substrate | Potency, µM (highest dose often 114 µM), most hits filed as inhibitors | hit rate 1% among 390,000; also: nearly all actives have a fitted effect of over 65% in size
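Rat TrxR1 (90 nM in the dispensed reagent) was pre-reduced with 400 uM NADPH for 5 min at room temperature, then incubated with compound for 15 min. After 400 uM selenite was added, NADPH fluorescence (Ex 340/Em 450 nm) was followed for 8 min.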
A549 tox: A549 cytotoxicity, counter-screen for Nrf2 inhibitors; A549 ARE-Fluc cells, CellTiter-Fluor viability, 18-24 h; Potency, µM (highest dose often 46 µM), hits mostly inhibitors; hit rate 0.16% among 390,000; AID 504648
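A549 ARE_Fluc cells in 5% FBS OPTI-MEM were exposed to compounds in concentration-response for 18-24 h at 37 deg C. Viability was read by CellTiter-Fluor fluorescence (Ex 405/Em 525) after 30 min, before the luciferase read.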
Nrf2 inh: blocks Nrf2 signaling | AID 504444 | A549 ARE-Fluc reporter, luciferase luminescence, 18-24 h | Potency, µM (titrated, usually from 46 µM), usual class: inhibitors | hit rate 2.1% among 360,000; also: nearly all actives have a fitted effect of over 60% in size
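A549 ARE_Fluc cells, 5000/well, 5% FBS OPTI-MEM; compounds in dose-response, 18-24 h at 37 °C/5% CO2; CellTiter-Fluor viability read (Ex 405/Em 525), then BugLite luciferase luminescence = Nrf2 activity.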
Nrf2 activator: activators of Nrf2 (ARE) signaling. AREc32 ARE-luciferase reporter (MCF7-derived line), luminescence, 24 h. Potency, µM (titrated, usually from 46.1 µM), actives largely listed as activators. hit rate 0.31% among 410,000; also: nearly all actives have a fitted effect of over 65% in size
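Nrf2 activation is followed as ARE-luciferase induction in the AREc32 line after one day of compound treatment; luminescence is read with Steady-Glo.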
Numbers stand for hits; – = inactive; ? = inconclusive; · = no result given; ! = not confirmed by another sample; [ ] = remark or other dose. Most compounds without a hit are left out; they make up all but 3% or so of the library. Calls follow the shape of the dose curve; as a rule, active = well fitted curve in the direction sought with a large enough effect; inconclusive = small, poorly fitted or top-dose-only effect, or another doubt; inactive = no such curve, though single readings can be large; an effect the other way counts as inactive or inconclusive.

SMILES	GALK inhibitor	TrxR1 substrate	TrxR1 inh	A549 tox	Nrf2 inh	Nrf2 activator
COc1ccc(N2CCN(S(=O)(=O)c3ccc4c(c3)C(C(C)C)C(=O)N4)CC2)cc1 (stereo not given)	·	–	–	–	?	–
Cc1cc(N2CCOCC2)nc2ccc(NC(=S)NC(C)C)cc12	–	–	–	–	–	–
C[C@]12c3[nH]c4cc(-c5ccco5)ccc4c3CCN1C(=O)[C@@H](CC(=O)NCc1cccc(C(F)(F)F)c1)C[C@@H]2C(=O)N1CCCCC1	·	–	–	?	?	–
N#Cc1cccc(NC(=O)CSc2ccccc2)c1	–	–	–	–	–	–
CCOc1cc(C(=O)Nc2ccc(-c3nnc4n3CCCCC4)cc2)cc(OCC)c1OCC	·	–	–	–	?	–
CCCN(CCC)C(=O)/C=C/c1cccc([N+](=O)[O-])c1	–	–	–	–	–	–
Fc1ccccc1NC(=S)Nc1ccc(Br)cc1	–	–	?	?	23µM	–
CCCC1Nc2ccc(C(=O)O)cc2C2C=CCC12 (stereo not given)	–	–	50.1µM	–	–	–
CC(=O)c1ccc(OCC(O)CN(C)CCOc2ccc(Br)cc2)cc1 (stereo not given)	–	–	–	–	18µM	–
CCCOc1ccc(NC(=O)CC2C(=O)N(c3ccc(C)cc3)C(=O)N2C(C)C)cc1 (stereo not given)	·	–	–	–	–	–
Cc1ccc(NN2C(=O)C=C(c3ccccc3)C2=O)cc1	–	–	6.3µM	–	–	–
Cc1ccccc1OCC(=O)Nc1ccc(C)c(S(=O)(=O)N2CCCCCC2)c1	·	–	–	–	23.1µM	–
Cc1cc(Br)cn2c(Cc3ccsc3)c(-c3ccco3)nc12	·	·	·	·	·	7.08µM
CCCCCCCOC(=O)C1=C(C)Nc2ncnn2C1c1cccs1 (stereo not given)	–	–	–	–	26µM	–
Cc1oc(-c2ccc(C(=O)NC(C)c3ccccc3)cc2)nc1CS(=O)(=O)c1ccccc1 (stereo not given)	·	–	–	–	–	–
Cc1noc(C)c1S(=O)(=O)N(C)C[C@H]1Oc2c(NC(=O)Nc3ccc(C(F)(F)F)cc3)cccc2C(=O)N([C@H](C)CO)C[C@@H]1C	·	–	–	–	20.6µM	–
CC(=O)Nc1ccc(NC(=O)C2CCC(N3C(=O)C4C5C=CC(C6CC56)C4C3=O)CC2)cc1 (stereo not given)	–	–	25.1µM	–	25.9µM	–
COc1ccc(N2CC(NC(=O)C(=O)c3c(C)[nH]c4ccccc34)CC2=O)cc1 (stereo not given)	·	–	–	–	·	–
Cc1cc(-c2ccc(S(=O)(=O)Nc3cccc(Cl)c3C)cc2)on1	·	–	–	–	?	–
Cc1c(Br)cc(F)c([S+](=O)([O-])N2CCN([S+](=O)([O-])c3ccc4c(c3)OCCO4)CC2)c1F	·	·	·	–	–	·
S=C(Nc1ccc(Nc2ccccc2)cc1)NC1CCCCCC1	–	–	–	?	18µM	–
CCCc1cc(CN2CCOCC2)c(O)c(CN2CCOCC2)c1O	·	–[11.4 µM]	1.6µM	–	–	–
COc1cccc(CNC(=O)CN2C(=O)CSc3c2c(C)nn3-c2ccccc2)c1	·	–	–	–	–	–
CS(=O)(=O)N1CCc2cc(C(=O)Nc3ccc(S(N)(=O)=O)cc3)ccc21	·	–	–	–	–	–
Cc1ccccc1C(=O)Nn1c(C)ccc1C	–	·	·	·	·	·
SMILES	GALK inhibitor	TrxR1 substrate	TrxR1 inh	A549 tox	Nrf2 inh	Nrf2 activator
COc1cccc(CCc2nnc(CCC(=O)N3CCN(Cc4ccccn4)CC3)o2)c1	–	–	31.6µM	–	–	–
Cc1ccc(-c2noc(-c3ccc(N4CCCCC4C)c([N+](=O)[O-])c3)n2)cc1 (stereo not given)	·	–	–	–	?	–
COc1ccc2c(CNC3CCCCCC3)c(C(=O)O)n(Cc3ccccc3F)c2c1	·	–	–	–	–	–
Cc1nc(N2CCN(c3ccccn3)CC2)c2c(C)c(C(=O)N3CCN(c4ccc(F)cc4)CC3)sc2n1	–	–	–	–	18µM	–
CC12CCC(=O)C=C1CCC1C2CCC2(C)C1CC[C@]2(O)C(=O)CO (stereo not given in full)	–	–	–	–	?	–
Oc1cc(Nc2ccccc2)cc2cccnc12	·	–	–	–	–	–
CCN1CCN(C(=O)c2cc(COc3ccc4ncccc4c3)on2)CC1	–	–	–	–	21µM	–
CC1CCC(C(C)C)C(OC(=O)Cn2c(-c3ccc(Br)cc3)[n+](C)c3ccccc32)C1 (stereo not given)	–	–	–	?	21µM	–
COCCN(CCOC)Cc1c(O)ccc2c1O/C(=C\c1ccc(C)o1)C2=O	–	?	50.1µM	–	–	–
O=C(C1CCN(c2ncnc3c2nc2n3CCCCC2)CC1)N1CCN(c2ccc(F)cc2)CC1	–	–	–	–	18.4µM!	–
COc1ccc(-c2ccc3ncnc(NCc4ccc(C)o4)c3c2)cc1OC	·	·	·	–	–	·
O=C1CCc2cc(S(=O)(=O)Nc3ccccc3-c3ccccc3)ccc2N1	·	·	·	–	–	·
COc1ccc(C2Nc3ccccc3C(=O)N2CC(C)(C)C)cc1COc1ccc(NC(C)=O)cc1 (stereo not given)	·	·	·	–	–	·
Cc1ccc(Sc2ccc(N3CCC(C(=O)Nc4ccc(C)c(F)c4)CC3)nn2)cc1	·	–	–	–	–	–
Cc1ccc(CCNC(=O)C(CC(C)C)NS(=O)(=O)c2ccc3c(c2)oc(=O)n3C)cc1 (stereo not given)	·	–	–	–	–	–
Cc1cccc(N2CCN(c3ncnc4c3nc3n4CCCCC3)CC2C)c1 (stereo not given)	·	–	–	16.4µM	18.4µM	–
O=C(O)/C=C/C(=O)NNC(=O)c1cc(-c2ccccc2)n[nH]1	–	–	6.31µM	–	–	–
O=c1c(CN2CCN(Cc3ccccc3)CC2)coc2ccc(Cl)cc12	–	–	22µM	–	·	–
Cc1nc2cc(-c3cccc(F)c3)nn2c(N2CCN(C(=O)c3ccco3)CC2)c1C	–	–	–	–	–	12.6µM
COc1ccccc1CCNc1ncnc2nc[nH]c12	·	–	–	–	?	·
COc1ccccc1N1CCN(C(=O)c2sc3nc(C)nc(N4CCN(c5ccccn5)CC4)c3c2C)CC1	–	–	–	–	15µM	–
C#CCN1C(=O)C(O)(CC(=O)/C=C/c2ccco2)c2ccccc21 (stereo not given)	–	–	40µM	–	–	–
Cc1ccccc1Nc1cc2ccccc2c(=O)[nH]1	–	–	?	16µM	?	–
CC(C)(C)n1ncc2c(=O)n(Cc3cccc(C(F)(F)F)c3Cl)cnc21	·	–	–	·	·	·

Source: PubChem BioAssay
